Experimental data reported in PubChem BioAssay (NCI).
Values joined by “and” are separate entries in the source; they are usually repeats but may differ in a detail not shown here. Equal entries are not always repeated. This is part of a sample that, as a whole, favours compounds with a hit. Of some 79,000 tested, about 15% had one in any assay. Active and inactive are the calls of the source. Cut-off read from the data, not from the text of the source: active = growth inhibition above about 70%; inactive = the rest.

Experiment: NCI Yeast Anticancer Drug Screen. Data for the mlh1 rad18 strain (AID 175)
Settings: S. cerevisiae mlh1 rad18 strain growth inhibition; at 50.0 µM; stronger effect = higher value
Summary of the method: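 Genetically defined yeast (DNA repair-deficient) exposed to compounds; growth inhibition determined relative to vehicle.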

| SMILES | growth inhibition |
| --- | --- |
| CC(Cc1ccc(O)cc1)NCC(O)c1ccc(O)c(O)c1 (stereo not given) | 22.9% (inactive) |
| O=c1[nH]cc(CCl)c(=O)[nH]1 | -0.15% (inactive) |
| CC1(C)C=C(NC(=O)N2CC2)C(C)(C)N1O | 1.45% (inactive) |
| Cc1nnnn1C | -13.9% (inactive) |
| NNC(=O)c1ccc(N)cc1 | 7.1% (inactive) |
| Nc1ccccc1C(=O)O | 3.8% (inactive) |
| Cc1c([N+](=O)[O-])cc(C(C)(C)C)c(O)c1[N+](=O)[O-] | 70.6% (active) |
| C=C(C)C(=O)OCC12CCC(C)=CC1OC1C(=O)C(OC(=O)C(=C)C)C2(C)C12CO2 (stereo not given) | -34% (inactive) |
| CN(C)CCc1ccc(O)cc1 | -0.85% (inactive) and 4.85% (inactive) |
| O=C(O)C(O)C(O)C(O)C(O)C(O)C(O)CO.[Cd] (stereo not given) | -1.55% (inactive) and 0.55% (inactive) |
| CN(C)CCN(C)C.[C-]#[O+].[C-]#[O+].[C-]#[O+].[C-]#[O+].[W+2] | 0.05% (inactive) |
| C1CC2OC2CC1C1CO1 (stereo not given) | -17.9% (inactive) |
| COCCCNP(=O)(OC(C)C)OC(C)C | 14.8% (inactive) |
| [Be]=[Se] | 29.7% (inactive) |
| CC(C)(C[N+](=O)[O-])C[N+](=O)[O-] | 10.9% (inactive) |
| Cc1cccc(-n2c(C)nc3ccccc3c2=O)c1C | -13.1% (inactive) |
| O=[N+]([O-])c1ccc(OCc2ccc(Cl)c(S(=O)(=O)F)c2)c(Cl)c1 | 24.1% (inactive) |
| COc1ccc([N+](=O)[O-])cc1CNCCCl | 19.4% (inactive) |
| O=[N+]([O-])c1ccc(O)c(CBr)c1 | 4.95% (inactive) |
| CC12CCC3C(=CC=C4CC(O)CCC43C)C1CCC2=O (stereo not given) | 23.1% (inactive) and 16.1% (inactive) |

| SMILES | growth inhibition |
| --- | --- |
| Cn1ccnc1C[N-]Cc1nccn1C.O=[N+]([O-])[O-].O=[N+]([O-])[O-].[Cu+2] | 5.5% (inactive) |
| CN(C)C(=O)C1(c2ccccc2)CCNCC1 | -4.2% (inactive) |
| O=C1[C@@H]2[C@H](C(=O)N1c1ccccc1)[C@H]1CC[C@H]2N1C(=O)c1ccccc1 | 6.5% (inactive) |
| O=C(O)c1ccc([As](=O)(O)O)cc1[N+](=O)[O-] | 7.4% (inactive) |
| CC(=O)CC(C)=O.CC(=O)CC(C)=O.CC(=O)CC(C)=O.[Mn] | 8.05% (inactive) and 18.4% (inactive) |
| Brc1ccc2nncc(N3CC3)c2c1 | -20.6% (inactive) |
| CCN(CCCl)c1ccc(NC(=O)c2cc(C(=O)NCCN(C)C)cc(C(=O)Nc3ccc(N(CC)CCCl)cc3)c2)cc1 | 12.5% (inactive) |
| COc1ccc2c(c1OC)C[C@@H]1c3c(cc4c(c3-2)OCO4)CCN1C | -56.5% (inactive) |
| NC(=O)Cc1ccc([As]=O)cc1 (stereo not given) | 14.9% (inactive) |
| COP(=O)(OC)C(=O)c1ccc(C)cc1 | -7% (inactive) |
| O=C(C1CO1)C(Cl)(Cl)Cl (stereo not given) | -2.35% (inactive) |
| C/C=C(\C)C(=O)N[C@@H](c1ccccc1)[C@@H](O)C(=O)OC1C[C@@]2(O)[C@@H](OC(=O)c3ccccc3)[C@@H]3[C@]4(OC(C)=O)CO[C@@H]4C[C@H](O)[C@@]3(C)C(=O)[C@H](OC(C)=O)C(=C1C)C2(C)C (stereo not given in full) | 29.9% (inactive) |
| Cc1cc(Cl)ccc1NC(=O)/C(CC(=O)CC(c1ccccc1)c1c(O)c2ccccc2oc1=O)=N\O (stereo not given) | -5.8% (inactive) |
| O=C1C(=O)c2ccccc2C(O)=C1CN(CCCl)CCCl | 29.8% (inactive) |
| O=C1NC(=O)C2(O)NC(=O)NC2(O)N1 (stereo not given) | 18.1% (inactive) |
| CC(=O)OC1(C(C)=O)CC2(c3ccccc3)OC1(c1ccccc1)c1ccccc12 (stereo not given) | 7.25% (inactive) |
| C/C1=N\NC(=O)c2ccccc2C(=O)N/N=C(\C)c2cccc1n2.O=[N+]([O-])[O-].[Zn+2] | -5.05% (inactive) |
| COP(=O)(OC)C(=O)c1ccccc1 | -16.1% (inactive) |
| O=Cc1cn(CCCCCCCCCCCCn2cc(C=O)c3ccccc32)c2ccccc12 | -12.8% (inactive) |
| C=C1CC2CC[C@@]34CC5O[C@@H]6C(O[C@H]7CC[C@H](CC(=O)OC8C(C)C9OC%10C[C@]%11(C[C@@H]%12O[C@]%13(CC(C)[C@@H]%14O[C@H](C(O)CC(O)CO)C[C@@H]%14O%13)CC(C)[C@@H]%12O%11)OC%10CC9O[C@H]8C[C@H]8OC(CC[C@@H]1O2)C[C@@H](C)C8=C)OC7[C@@H]6O3)[C@H]5O4 (stereo not given in full) | 69.8% (inactive) |
